Most compounds without a hit are left out; they make up all but 4% or so of the library.
Rv3671c inh: Rv3671c serine protease inhibitors, primary screen, biochemical, fluorescence polarization, M. tuberculosis H37Rv; P9WHR9; inhibition, % at 5.96 µM; actives 0.048% (n = 320,000); AID 2606, 2010; in the data active means inhibition above about 38%;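 further: extracellular domain of Rv3671c used as enzyme; 0% = enzyme with DMSO and 100% = no enzyme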
Target sequence (P9WHR9 whole entry, looked up, the tested form may be a part): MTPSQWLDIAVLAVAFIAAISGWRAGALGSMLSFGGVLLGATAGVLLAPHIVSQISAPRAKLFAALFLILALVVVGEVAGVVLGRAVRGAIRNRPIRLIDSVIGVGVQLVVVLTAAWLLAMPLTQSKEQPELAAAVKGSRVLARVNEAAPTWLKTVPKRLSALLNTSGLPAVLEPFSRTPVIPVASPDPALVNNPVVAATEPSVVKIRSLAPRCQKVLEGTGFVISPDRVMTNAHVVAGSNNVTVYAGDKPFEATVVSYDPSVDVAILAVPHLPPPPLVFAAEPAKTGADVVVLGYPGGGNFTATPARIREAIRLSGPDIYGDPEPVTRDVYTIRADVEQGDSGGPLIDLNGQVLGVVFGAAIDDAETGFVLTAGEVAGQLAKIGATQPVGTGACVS
UGM FP inh: M. tuberculosis UGM enzyme inhibitors, primary screen, biochemical, fluorescence polarization, single point; UDP-galactopyranose mutase (Mycobacterium tuberculosis (strain ATCC 25618 / H37Rv)), …; actives 0.06% (n = 320,000); inhibition, % at 10 µM; purified UGM, fluorescence polarization probe displacement; in the data active means inhibition above about 10%, passing the limit was not always enough; inconclusive means no clear call, values can overlap the other calls
Mtb FBA inh: Mtb FBA enzyme inhibitors, primary screen, biochemical, fluorescence, strain H37Rv; Fructose-bisphosphate aldolase (Mycobacterium tuberculosis (strain ATCC 25618 / H37Rv)), …; purified M. tuberculosis FBA, fluorescence read-out; inhibition, % at 1 µM; actives 2.3% (n = 360,000); AID 588726, 2011;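 further: 0% = vehicle and 100% = reference inhibitor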
Mtb bLac sens: beta-lactam sensitization of Mtb H37Rv, H37Rv; actives 0.27% (n = 330,000); AID 434955, 2010; inhibition, % at 25 µM; M. tuberculosis H37Rv growth with meropenem, percent inhibition; call rule not given here;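 further: growth measured after seven days incubation then overnight dye step; 0% = bacteria only wells and 100% = bacteria with antibiotic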
GDH-TPI counter-1: GDH-TPI coupling enzyme inhibitors, primary screen, artefact control for M. tuberculosis FBA inhibitor project, biochemical, absorbance, full deck | GDH-TPI coupled enzyme counterscreen, NADH absorbance | inhibition, % at 4.8 µM | actives 1.2% (n = 360,000) | AID 588335, 2011; in the data active means inhibition above about 30%;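 further: 0% = DMSO wells and 100% = wells lacking the enzyme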
RecA splice inh: Mtb RecA intein splicing inhibitors, primary screen, biochemical, fluorescence, HTS | actives 0.75% (n = 290,000) | inhibition, % (no concentration beside the values) | cell-free RecA intein splicing | Protein RecA (Mycobacterium tuberculosis (strain ATCC 25618 / H37Rv)), P9WHJ3 | AID 2221, 2009; in the data active means inhibition above about 30%; inconclusive means no clear call, values can overlap the other calls;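 further: 0% = vehicle wells and 100% = reference inhibitor control wells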
Mtb FBA confirm: M. tuberculosis aldolase blockers, biochemical, fluorescence, strain H37Rv, confirmation; actives 78% (n = 5,600); inhibition, % at 1 µM; AID 651616, 2012; purified M. tuberculosis FBA, fluorescence read-out; shares compounds with Mtb FBA inh;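 further: 0% = vehicle wells and 100% = reference inhibitor wells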
GDH-TPI counter-2: GDH-TPI coupling enzyme inhibitors, artefact control for M. tuberculosis FBA inhibitor project, biochemical, fluorescence, high throughput; AID 652141, 2013; inhibition, % at 1 µM; shares compounds with Mtb FBA inh; GDH-TPI coupled enzyme counterscreen; actives 81% (n = 5,600); in the data active means inhibition above about 10%
GDH-TPI dose: GDH-TPI coupling enzyme inhibitors, dose response, artefact control for M. tuberculosis FBA inhibitor project, biochemical, fluorescence, IC50; shares compounds with Mtb FBA inh; GDH-TPI coupled enzyme assay, artifact counterscreen; IC50, µM; actives 79% (n = 170); call rule not given here
Numbers without * were called inactive; ? = inconclusive; nt = no result shown; + = active, no number. Unless noted, no stated cut-off is given here; in the data, active means inhibition above about 27%; inactive means the rest.

SMILES	Rv3671c inh	UGM FP inh	Mtb FBA inh	Mtb bLac sens	GDH-TPI counter-1	RecA splice inh	Mtb FBA confirm	GDH-TPI counter-2	others
Cc1cc(N2CCN(c3ccccc3)CC2)nc(-c2ccccc2O)n1	-5	0	7	-11	7	nt	nt	nt
COc1ccc(NC(=O)c2cc3cc(OC)ccc3oc2=O)cc1	14	-1	0	-6	5	nt	nt	nt
CN(C)c1ccc(-c2ccnc3c2CC(C)(C(=O)NCc2cccc(Cl)c2)O3)cc1 (configuration not stated)	nt	nt	62*	nt	18	nt	58*	39*
C/C(=N\NC(=O)c1cc2ccccc2cc1O)c1ccccn1	18	0	4	96	20	-2	nt	nt
COc1ccccc1C(=O)NC(C)c1ccccc1 (configuration not stated)	6	-1	1	-9	-2	0	nt	nt
CCc1nnc(NC(=O)c2ccc(Br)o2)s1	3	2	3	-4	16	-1	nt	nt
COc1cccc(CNS(=O)(=O)c2c(C)nc3scc(C)n3c2=O)c1	-1	2	18	4	21	0	nt	nt
O=c1c2ccccc2nc2c3ccccc3c(NCCO)nn12	2	0	33*	1	8	-4	+	+
CCN(CC)c1ccc(-c2nn3c(-c4ccccc4OC)nnc3s2)cc1	5	1	31*	96	24	9	52*	31*
CC(C)CC(C(=O)Oc1ccc2c3c(c(=O)oc2c1)CCC3)N1C(=O)c2ccccc2C1=O (configuration not stated)	nt	nt	31*	nt	4	0	13	-3	GDH-TPI dose=5.6*
CCCOc1ccc(C2C3=C(CCCC3=O)N(CC(=O)O)C3=C2C(=O)CCC3)cc1OCC	5	0	2	-4	16	2	nt	nt
CCC1CC2(C)NC(=O)c3c(sc4c3CC(C)(C)OC4)N2C1=O (configuration not stated)	nt	nt	39*	nt	10	4	175*	112*
Cc1ccc(-c2cc(C(F)(F)F)c(C#N)c(SCCC#N)n2)o1	-4	3	31*	-1	6	-4	159*	153*
C[C@H](NC(=O)[C@@H]1Cc2ccccc2CN1)C(=O)NCC1CCCO1 (some centres not stated)	4	-5	-2	-4	4	8	nt	nt
Cc1ccccc1N1C(N)=NC(N)=NC1(C)C	10	2	76*	-3	7	0	+	+
CN(C)c1ccc(-c2ccnc3c2CC(C)(C(=O)NCc2ccccc2)O3)cc1 (configuration not stated)	nt	nt	49*	nt	15	nt	-5	-4
COc1ccc(-c2nc3nc(N)nn3cc2C)cc1F	3	0	28*	0	0	0	82*	70*
Cc1ccc(Cn2c(C3CCCN3c3nc(-c4ccc(F)cc4)cs3)nc3cc(C(=O)NCCCO)ccc32)cc1 (configuration not stated)	-1	1	70*	-12	9	3	9	5
Cc1cccc2cc(C#N)c(NCCNC(=S)NCCCN3CCOCC3)nc12	-2	-2	31*	6	-6	-32	146*	108*
O=c1ccc2cc3ccoc3cc2o1	-1	2	3	-8	3	nt	nt	nt
